In all, about 350,000 compounds went through this assay and about 5,500 (1.6%) were called active.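 The calls were made as follows: active = significant combined selectivity score with lowered wild-type GFP, culture density cut under 30%, mutant RFP and density less affected; inactive = any of these conditions unmet.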 The sample as a whole holds a higher share of actives than the screen did.

The nature of the assay: reduced GFP signal of wild-type E. coli, primary screen, bacterial rRNA inhibitor project, GFP/RFP fluorescence, OD600, single point (AID 720706). The settings on record: E. coli WT GFP vs humanized-ribosome RFP mutants, 24 h; GFP signal change (wild-type ribosome): stronger effect = lower value, DMSO median 0, no signal -100; OD600 change: measured here: OD600 growth, DMSO median 0, no signal -100; RFP signal change: measured here: RFP humanized mutant strains, DMSO median 0, no signal -100, concentration not given here.
In the case of `CC(C)(C)OC(=O)N1CCC(NC(=O)c2[nH]cnc2C(=O)N[C@@H](Cc2ccccc2)C(=O)OCc2ccccc2)CC1`, the GFP signal change (wild-type ribosome) is 12.4% (inactive), the OD600 change was -1.46% and the RFP signal change came out at 0.755%.
For `C=CCOc1ccc(/C=C2\SC(=S)N(CCC(=O)O)C2=O)cc1` the same measures were -32.4% (active), -18.9% and -4.79%.
In the case of `COc1ccc(S(=O)(=O)Nc2ccc3c(c2)CC(=O)N([C@H](C)CO)C[C@H](C)[C@H](CN(C)Cc2ccc(C(F)(F)F)cc2)O3)cc1`, the GFP signal change (wild-type ribosome) is -1.22% (inactive), the OD600 change turned out to be -12.1% and the RFP signal change was found to be 0.965%.
On to `CCC(C)N(C)C1CCN(C(=S)Nc2ccc(OC)cc2)CC1` (stereo not given), for which the GFP signal change (wild-type ribosome) was 6.68% (inactive), the OD600 change stood at -2.86% and the RFP signal change was -3.62%.
The corresponding values for `CC(=O)N(C)C[C@@H]1Oc2cc(-c3cccnc3)ccc2S(=O)(=O)N([C@@H](C)CO)C[C@H]1C` are 0.257% (inactive), -3.4% and -4.17%.
For `CC(=O)Nc1cccc2c1O[C@@H](CN(C)C(C)=O)[C@@H](C)CN(C)C2=O` the same measures were -0.3% (inactive), 2.46% and -0.39%.
The corresponding values for `COc1cccc(Nc2nc(N)c([N+](=O)[O-])c(NCc3ccco3)n2)c1` are -45.5% (active), -19.5% and -12.3%.
Regarding `CC(=O)C(CC(=O)N1CCCC1)C(=O)Nc1ccc(Cl)cc1` (stereo not given), the GFP signal change (wild-type ribosome) was 1.69% (inactive), the OD600 change turned out to be 9.42% and the RFP signal change is 0.378%.
For `CN(c1ccccc1)S(=O)(=O)c1ccc(C(=O)NCc2cccnc2)cc1` the same measures were -0.96% (inactive), -21.8% and 0.05%.
Turning to `COc1ccc(Br)cc1/C=N/Nc1ccc(S(=O)(=O)Nc2ccccc2C(=O)O)cc1[N+](=O)[O-]`, the GFP signal change (wild-type ribosome) is -24.6% (active), the OD600 change was 15.1% and the RFP signal change was -1.87%.
In the case of `CCCn1c(NC(=O)C23CC4CC(CC(O)(C4)C2)C3)nc2ccccc21`, the GFP signal change (wild-type ribosome) was -30.1% (inactive), the OD600 change is -35.7% and the RFP signal change is 3.93%.
The corresponding values for `CCOc1cc(C=NNC(=O)CCCC(=O)NN=Cc2ccc(O)c(OCC)c2)ccc1O` are 4.33% (inactive), -0.6% and 2.51%.
Consider `O=S(=O)(Nc1ccc(OC(F)(F)F)cc1)c1cccc2nonc12`, for which the GFP signal change (wild-type ribosome) was -39% (active), the OD600 change is -15.7% and the RFP signal change was -10.9%.
In the case of `C=C(C)COc1ccc(-c2ncncc2-c2ccc(OC)cc2)c(O)c1`, the GFP signal change (wild-type ribosome) is -11.6% (inactive), the OD600 change was -10.7% and the RFP signal change was -1.31%.
On to `CC(C)(C)C(=O)OCc1nc(-c2ccc(O)c(O)c2)cs1`, for which the GFP signal change (wild-type ribosome) was -25.8% (active), the OD600 change was -12.7% and the RFP signal change came to -1.12%.
Regarding `S=C(NCc1ccco1)Nc1ccc2c(c1)OCCO2`, the GFP signal change (wild-type ribosome) was 9.78% (inactive), the OD600 change is 8.22% and the RFP signal change amounted to -0.482%.
The corresponding values for `COc1cccc(NC(=O)COc2cccnc2[N+](=O)[O-])c1` are 2.25% (inactive), 2.69% and -3.22%.
For the compound `Cn1c(=O)n(C)c2cc(NS(=O)(=O)c3ccc(F)cc3)ccc21`, the GFP signal change (wild-type ribosome) was 0.225% (inactive), the OD600 change worked out at 0.76% and the RFP signal change was -4.92%.
For `CC(C)NC(=O)N(C)C[C@H]1Oc2c(cccc2N(C)C)C(=O)N(C)C[C@H]1C` the same measures were 3.79% (inactive), 5.03% and -1.64%.
For `COc1cccc(CN(C)C[C@H]2OCc3ccccc3-c3c(n(C)c4ccccc34)C(=O)N([C@@H](C)CO)C[C@@H]2C)c1`, the GFP signal change (wild-type ribosome) is -21.2% (inactive), the OD600 change amounted to -41.4% and the RFP signal change was 18.9%.
For `COCCCNc1ccn2nc(-c3ccc(CC(C)C)cc3)cc2n1` the same measures were -26.9% (inactive), -34.5% and 0.31%.
`O=C(Cc1cccc2ccccc12)NNC(=O)Nc1ccc(Cl)cc1`: the GFP signal change (wild-type ribosome) is -29.7% (active), the OD600 change was -2% and the RFP signal change stood at -3.61%.
Take `C[C@H](CO)N1C[C@H](C)[C@H](CN(C)Cc2ccccc2)OCCCC[C@H](C)Oc2ccc(NC(=O)CCC(F)(F)F)cc2C1=O`: the GFP signal change (wild-type ribosome) is -1.2% (inactive), the OD600 change came out at -5.79% and the RFP signal change is -1.47%.
In the case of `CO[C@@H]1CN(C)C(=O)c2cc(NC(=O)C3CCCC3)ccc2OC[C@@H](C)N(C(=O)Nc2ccc(C(F)(F)F)cc2)C[C@H]1C`, the GFP signal change (wild-type ribosome) is -37.8% (active), the OD600 change was -17.8% and the RFP signal change is -5.86%.
The corresponding values for `COc1cccc(S(=O)(=O)N2CC3(CCN(C)CC3)c3c(n(C)c4cc(OC)ccc34)[C@H]2CO)c1` are -0.483% (inactive), -1.36% and 0.12%.
As to `CC(=O)Nc1ccc(OC(=O)COc2ccc(Br)cc2)cc1`, the GFP signal change (wild-type ribosome) is 18.1% (inactive), the OD600 change is 16.8% and the RFP signal change is 1.93%.
For `CCS(=O)(=O)N1CC(=O)N2[C@H](C1)[C@@H](c1ccc(C#Cc3ccc(F)cc3)cc1)[C@@H]2CO`, the GFP signal change (wild-type ribosome) is -26.6% (inactive), the OD600 change was -55.5% and the RFP signal change is 8.02%.
For the compound `C[C@H](CO)N1C[C@H](C)[C@H](CN(C)S(C)(=O)=O)Oc2ncc(C3=CCCC3)cc2C1=O`, the GFP signal change (wild-type ribosome) is 4.58% (inactive), the OD600 change was 6.67% and the RFP signal change is -1.55%.
Turning to `N#Cc1ccc(-c2ccc(C3[C@@H]4CN(S(=O)(=O)c5cccc(Cl)c5)C[C@H]3N4)cc2)cc1` (stereo not given in full), the GFP signal change (wild-type ribosome) is -35.6% (inactive), the OD600 change was -51% and the RFP signal change turned out to be -3.29%.
As for `COC(=O)c1ccc(/C=C2/C(=O)Oc3ccccc32)cc1`, the GFP signal change (wild-type ribosome) was 5.01% (inactive), the OD600 change amounted to 8.63% and the RFP signal change is -1.53%.

These data come from PubChem BioAssay AID720706 (Broad Institute, 2013).
